Calls of active or inactive are those of the source. Unless noted, the rule behind the calls is not given here.
Legend:
[1] = tested on: Wnt5a (protein binding on small-molecule microarray); assay: Wnt5a binders on small-molecule microarray, primary screen, biophysical, 635/667 nm fluorescence (AID 1142); conditions: 635 nm fluorescence, higher = more signal;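 note: fluorescence read at 667 nm with signal to noise per printed feature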
[2] = cell viability in Huh7 cells, primary screen, cytotoxicity control for HCV replication inhibitor project, CellTiter-Glo luminescence, basal, 48 h (AID 1143); conditions: Huh7 HCV replicon, higher = more signal, called active from +8 up or from −8 down;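 note: Huh7 hepatoma cells carrying a hepatitis C replication reporter with no stimulus; test concentration not given here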
[3] = P. aeruginosa biofilm formation inhibitors, primary screen, PAO1 strain, BacTiter-Glo luminescence, LB-PBS (AID 1144); conditions: 12 h, higher = more signal
[4] = CREB reporter modulators without forskolin, primary screen, cell-based, PC12, CRE-LacZ reporter, unstimulated (AID 1145); conditions: no forskolin, luminescence, 4.5 h, higher = more signal, called active from +8 up or from −8 down
[5] = CREB reporter modulators under forskolin, primary screen, cell-based, PC12, CRE-LacZ reporter, forskolin-stimulated (AID 1146); conditions: luminescence, 4.5 h, higher = more signal, called active from +8 up or from −8 down;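 note: PC12 cells with 6xCRE LacZ reporter stimulated by forskolin 10 µM; beta-galactosidase reporter signal reflecting CREB driven transcription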
[6] = target: Streptavidin (Streptomyces avidinii) (UniProt P22629); assay: streptavidin binders on small-molecule microarray, primary screen, artefact control for SMM compound annotation, biophysical, 635/667 nm fluorescence (AID 1147); conditions: streptavidin binding, higher = more signal;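 note: signal reflects streptavidin binding to arrayed compounds as a control protein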
Streptavidin (Streptomyces avidinii), sequence (P22629 whole entry, looked up): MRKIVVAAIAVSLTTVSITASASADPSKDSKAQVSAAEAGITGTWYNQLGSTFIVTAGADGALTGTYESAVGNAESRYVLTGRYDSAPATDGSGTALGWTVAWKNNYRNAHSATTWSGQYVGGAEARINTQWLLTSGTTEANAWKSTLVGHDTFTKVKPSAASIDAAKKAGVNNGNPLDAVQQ

[7] = small-molecule binders of probe aInhba, primary screen, biochemical, small-molecule microarray, 635/667 nm fluorescence (AID 1148); conditions: higher = more signal;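 note: score merges 667nm spot fluorescence with signal-to-noise for antibody binding to printed compounds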
Torsin-1A (Homo sapiens) [8] = target: Torsin-1A (Homo sapiens) (UniProt O14656); assay: torsin A binders from cell lysate, primary screen, small-molecule microarray, wild-type, 635/667 nm (AID 1149); conditions: COS7 hTOR1A-WT lysate, 635 nm fluorescence, higher = more signal
Torsin-1A (Homo sapiens), sequence (O14656 whole entry, looked up): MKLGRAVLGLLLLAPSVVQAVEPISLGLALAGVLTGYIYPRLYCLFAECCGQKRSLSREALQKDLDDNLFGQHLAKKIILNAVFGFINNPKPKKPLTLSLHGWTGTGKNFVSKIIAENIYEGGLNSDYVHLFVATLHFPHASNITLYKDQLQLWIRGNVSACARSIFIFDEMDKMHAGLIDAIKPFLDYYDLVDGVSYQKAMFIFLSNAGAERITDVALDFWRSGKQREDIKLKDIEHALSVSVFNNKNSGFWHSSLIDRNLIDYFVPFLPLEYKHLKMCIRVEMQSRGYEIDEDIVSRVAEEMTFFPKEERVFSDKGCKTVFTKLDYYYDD

Torsin-1A (Homo sapiens) [9] = target: Torsin-1A (Homo sapiens) (UniProt O14656); assay: small-molecule binders of mutant TOR1A in lysate, primary screen, cell lysate, small-molecule microarray, COS7 lysate, 635/667 nm fluorescence (AID 1150); conditions: COS7 hTOR1A mutant lysate, 635 nm fluorescence, higher = more signal;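 note: score pools 667 nm emission and signal to noise measuring lysate protein binding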
[10] = tested on: Sonic hedgehog protein (Shh); assay: small-molecule binders of Shh protein, primary screen, biochemical, small-molecule microarray, 635/667 nm fluorescence (AID 1151); conditions: small-molecule microarray binding, 635 nm fluorescence; higher = more signal;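 note: Shh protein binding to compounds spotted on small-molecule microarray slides; score combines spot fluorescence intensity with signal-to-noise across triplicate slides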

Row | Structure (SMILES) | composite z-score [1] | z-score [2] | z-score [3] | z-score [4] | z-score [5] | composite z-score [6] | composite z-score [7] | composite z-score (Torsin-1A (Homo sapiens) [8]) | composite z-score (Torsin-1A (Homo sapiens) [9]) | composite z-score [10]
1 | CC(CO)N1C(=O)[C@@H]2[C@H]3C(=O)OCC=C[C@H]3OC23C=CCN(Cn2nnc4ccccc42)C(=O)[C@@H]13 (stereo not given in full) | -0.33 | -0.407 (inactive) | 1.48 (inactive) | 0.0524 (inactive) | -0.391 (inactive) | -0.78 | -0.213 | -0.49 | -1.26 | 0.464
2 | COCCOC(=O)N1C(=O)[C@@]2(c3cc(C#CC4(O)CCCCCC4)ccc31)[C@H](C(=O)N1CCc3cc(OC)c(OC)cc3C1)[C@H]1C(=O)O[C@H](c3ccccc3)[C@H](c3ccccc3)N1[C@@H]2c1ccc(OCCO)cc1 | 0.536 | -1.38 (inactive) | -0.555 (inactive) | -0.465 (inactive) | 0.581 (inactive) | 1.04 | -0.0736 | 0.71 | 0.362 | 1.58
3 | C=CCC(OC(C)=O)[C@@H]1[C@@H](N(Cc2cccc3ccccc23)C(=O)Cc2ccc(F)cc2)c2cc(OCCCO)ccc2N1C(=O)c1ccc2ccccc2c1 (stereo not given in full) | 0.107 | -0.156 (inactive) | -1.04 (inactive) | -0.724 (inactive) | 1.06 (inactive) | 0.0722 | -0.0774 | -0.035 | -0.183 | 0.508
4 | CC(C)C[C@@H]1NC(=O)[C@@H]2C[C@H](C(=O)NCCCCCCN)[C@H](c3cccc(OCCO)c3)N2C1=O | 0.0254 | -0.214 (inactive) | -1.74 (inactive) | -0.675 (inactive) | 0.348 (inactive) | 0.919 | 0.747 | 0.255 | 1.73 | 2
5 | CC(C)NC(=O)[C@@]1(C)c2ccccc2C(=O)N(Cc2ccc(OC(F)(F)F)cc2)[C@H]1c1ccc(CO)cc1 | -0.766 | -1.98 (inactive) | -0.539 (inactive) | -0.411 (inactive) | -1.48 (inactive) | -0.933 | -0.183 | -2.23 | 0.492 | -0.354
6 | COc1ccc(CCNC(=O)[C@@]2(c3ccc([N+](=O)[O-])cc3)CC(=O)N(C3CCCCC3)[C@@H]2c2ccc(CO)cc2)cc1 | 0.199 | -1.48 (inactive) | 0.733 (inactive) | -0.125 (inactive) | -1.11 (inactive) | 0.0841 | 0.249 | 0.358 | 0.56 | 0.137
7 | NC(=O)[C@@]1(Cc2ccccc2)COC(c2ccc(OCCCO)cc2)=N1 | 0.0546 | 0.257 (inactive) | 0.126 (inactive) | 2.24 (inactive) | -1.34 (inactive) | -0.504 | 0.105 | -0.475 | 0.709 | -0.429
8 | CCCCC(CC)C(O)C1C=CC2C(=O)N(C)C(=O)C2N1Nc1ccccc1 (stereo not given) | 0.122 | 0.136 (inactive) | -0.152 (inactive) | -0.14 (inactive) | 0.184 (inactive) | 0.454 | 0.017 | -0.111 | 0.254 | -0.76
